For 40 sequences, PBM binding z-score results are on record in the supplement of paper PMC6555819.

This experiment deals with VDR:RXRa (NR concentration 270 nM, RXRa partner concentration 90 nM). In words: PBM binding z-score (relative to random genomic background probes); higher = stronger binding; sequences stand for … in GC…GCGATTGACAGCGTAGAATGAAGG
The procedure:
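Protein-binding microarray (Agilent 4x180K custom design, double-stranded 60-nt probes: 5' GC cap, 34-nt variable region, 24-nt constant primer region; full probe sequence given). Purified or IVT nuclear receptor:RXRα heterodimers (3:1 NR:RXRα, mostly 270:90 nM) or homodimers were incubated for 1 h in PBS with 2% milk and no ligand, then detected with Alexa488 antibodies. Fluorescence from o1-orientation probes (~5 replicates averaged) was converted to z-scores against 500 random hg19 background probes. Variable regions are seed direct-repeat (DR0–DR5) sites, all their single-nucleotide variants and half-site ablations.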
Regarding ATCTCTAGGTATAGATAGTTCAGTGAATGCAAAT, the PBM binding z-score came out at 0.666. In the case of GCGTCTGGGGCATCAGCAGGTTACCATAACTTAA it was -0.165; in that of CGAACGAGGGCATGAGTTGATGGCAAATGCCGAT, 1.34. In the case of CGAACTAGGTCATCCCGGACAGTGAATACATTGA it was 3.63; in that of ACAGACCGGTGATGAAGGTAACTCAGGCTATCAT, -0.216. In the case of AGTCAAAGTTCATCTAGGTAGCGTAAGATATGCT it was 4.94; in that of GCTCGGAGAACAAGGTCAGAGCTTTGTCCGTAGA, 1.5; in that of CCTTCTGGGCCAAGGTCATTGATCAGTCAAAGCA, 3.17.

For AATACAGGGTCACTAGGCCAGAGTTGGTACGAAT, the PBM binding z-score is 4.26.

In the case of ACTATTAGTTGACTTAGGGCAACCTATACGACGC, the PBM binding z-score stood at 0.406. In the case of CGAACTAGGTCTAGGACAGTGAATCTCCGCACGC it was -0.692. In the case of CCTCGGAGGACAACAGGAGGTTAGAGCTGCCAGA it was -0.265. The sequence CAGCCTAGGACAGGGCCAGTATAGGAGGAACGTT displayed a PBM binding z-score of -0.833. In the case of CGTCCAAGGTCAATCCTAGGTCAGTGAAAGCATT it was 4.96; in that of CCAGACAGGTGAAAGGTAACTCAATCTGGTACGC, 0.936.

For the sequence CTTCCAAGGTCAGCAGGTCAGTGAAAGCGACGTG, the PBM binding z-score came to 4.03. In the case of TAGCCTAGGTTATTGGGCCAGTATAGTACGCATC, the PBM binding z-score was -0.034. Take ACAGACAGGTGATGAAGGTTACTCAGGCTATCAT: the PBM binding z-score was found to be 1.64. For CCTAGCAGGCCAATCTGGGTCAGTCAAGGCTTGA, the PBM binding z-score is -0.258. In the case of CCTATTTGGTCAGGAGGTCACACACCGGATATGA it was 4.05.

CCTTGGAGGACAGAAGGTCAGAGCTGTCCGCTTT registered a PBM binding z-score of 1.12. TCTTGTAGATCAGCAGGTTAAGAGAGCTGGCCAA had a PBM binding z-score of 0.132. In the case of GCTGCTAGGTCAGGTTAGTCAGCTAACGGGTACG it was 0.235. As for CCTCGGAGGACAACTGGAGGTCAGAGCTGCCAGA, the PBM binding z-score worked out at 2.08. In the case of TCTATTAGTTGAAGGGGAACCGACGAGTCCGTTT it was 1.13. Regarding TCTTGTAGATCCACAGGAGGTTAAGAAAGATCGA, the PBM binding z-score stood at 0.74. In the case of CCTTACGGGTCACGAGGTGATAGCACGACGAGCG it was 4.18; in that of TCATATAGGTAAAGGTGAAAGTAGAACGATATGA, 1.01; in that of AGTAAAAGTTCATCTAGGTAACGTAAGATATGCT, 4.57. As to TAGCTTAGGTCATTCAGGGGCCAGTATAGAAAGC, the PBM binding z-score came out at 3.19. In the case of AGAATGAGGTTACCAACGATCAGGGAAACGCTTG it was 1.28; in that of CGAACTAGGTCATTGACAGGGCAGTGAATAGTAA, 2.15. In the case of TCTAGTAGGCCAGAGGGTCACTCAAGAGGTACGG it was 1.91; in that of TCTGCTAGGTCAACGATGGTCAGGTAATCTGCTA, 1.78; in that of GCAGACAGGTGAAATGCAGGTAACTCAGGGTGGC, -0.417. With TCTAGTTGGTCAAAGGTCACCCACTCGAAATGCG, the PBM binding z-score was 5.09. In the case of TCATATAGGTAAACGGGTGAAAGTCCGTAAGTTA it was 1.16. In the case of ATATGTAGGTGACATCCGGGTCATTCAGGCTATG it was 4. In the case of TTACCAAGGTGAGCTGAAGTCGTTGATCCAACTC it was -0.383; in that of CCTAGCAGGCCAGGGTCACGCAAGCATTTCGCTT, 3.95.
